Bioassay records: PubChem, National Center for Advancing Translational Sciences (NCATS)
Compounds with a hit are over-represented: about 9.8% of the library has one in this group of screens.
CBFb-RUNX1 inh – inhibitors of human CBF-beta and RUNX1 interaction. Q01196+Q13951. AlphaScreen CBFb-His/RUNX1-biotin binding, biochemical. Potency, µM (doses to about 59.8 µM), inactives show top-dose activity, negative = inhibition, usual class: inhibitors. 230,000 tested, under 10 active; active = well fitted curve in the direction sought with a large enough effect; inconclusive = small, poorly fitted or top-dose-only effect, or another doubt; inactive = no such curve, though single readings can be large; an effect the other way counts as inactive or inconclusive; note: % of control where 0% means no effect
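CBF-beta (His) and RUNX1 (biotin), 30 nM each; 20 min preassociation; + compound, 15 min; + beads 50 ng each (Ni, streptavidin), 90 min; RT; AlphaScreen read.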
HPGD inh – blocks human HPGD enzyme activity | P15428 | purified HPGD, NADH fluorescence kinetic, PGE2 substrate | Potency, µM, for inactives: at the highest dose activity change, negative = inhibition, usual class: inhibitors | 4.3% of 150,000 active | AID 894; note: potency is the fitted concentration of half-maximal effect; % is set by controls: 0 for no effect and ±100 for the full control effect
Target sequence (P15428 whole entry, looked up): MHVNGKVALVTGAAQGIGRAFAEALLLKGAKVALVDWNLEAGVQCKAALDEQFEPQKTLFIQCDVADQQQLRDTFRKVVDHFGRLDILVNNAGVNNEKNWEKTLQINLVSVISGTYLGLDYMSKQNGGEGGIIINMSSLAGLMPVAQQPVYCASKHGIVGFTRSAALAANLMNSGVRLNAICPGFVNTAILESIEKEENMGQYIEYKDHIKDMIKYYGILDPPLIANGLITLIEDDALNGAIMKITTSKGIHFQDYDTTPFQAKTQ
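20 nM HPGD preincubated 15 min at room temperature with compound in 50 mM Tris-HCl pH 8, 0.01% Tween 20. Started with 1 mM NAD+ and 30 uM prostaglandin E2; NADH fluorescence (360/450 nm) read 5 times over 30-s intervals, last minus first.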
KDM4E inh – JMJD2E (human) inhibition; Potency, µM (highest dose often 57.1 µM), for the others: top-dose activity change, negative = inhibition, usual class: inhibitors; JMJD2E catalytic domain, FDH-coupled NADH fluorescence (FDH is formaldehyde dehydrogenase); 1.6% of 230,000 active; AID 2147;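 note: potency is the fitted concentration of half-maximal effect; 0% = wells with enzyme and -100% = buffer wells without enzyme; nearly all actives have a fitted effect of over 50% in size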
ALDH1A1 inh – blocks purified human ALDH1A1 activity. Potency, µM (highest dose often 75.3 µM), for inactives: at the top dose activity, negative = inhibition, usual class: inhibitors. Purified ALDH1A1, NADH fluorescence, propionaldehyde substrate. 7.3% of 220,000 active. P00352. AID 1030;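 note: potency is the fitted concentration of half-maximal effect; plate controls were no enzyme wells and a reference inhibitor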
Target sequence (P00352 whole entry, looked up): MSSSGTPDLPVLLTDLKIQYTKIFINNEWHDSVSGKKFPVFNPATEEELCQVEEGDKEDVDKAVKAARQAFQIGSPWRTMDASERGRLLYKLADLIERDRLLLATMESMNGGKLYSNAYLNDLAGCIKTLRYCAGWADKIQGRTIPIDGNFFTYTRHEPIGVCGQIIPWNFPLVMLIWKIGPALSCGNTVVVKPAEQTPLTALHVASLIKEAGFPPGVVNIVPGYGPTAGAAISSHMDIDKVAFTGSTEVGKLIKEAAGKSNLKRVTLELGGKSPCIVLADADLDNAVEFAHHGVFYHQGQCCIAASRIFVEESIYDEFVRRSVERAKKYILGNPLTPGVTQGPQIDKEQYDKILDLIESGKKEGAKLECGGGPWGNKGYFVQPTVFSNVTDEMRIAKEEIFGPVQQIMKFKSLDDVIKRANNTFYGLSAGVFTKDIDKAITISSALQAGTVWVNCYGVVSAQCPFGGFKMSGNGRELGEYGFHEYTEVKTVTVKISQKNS
HTT aggregate – reduces HttQ103-GFP aggregates in PC12 cells. PC12 HttQ103-GFP aggregates, Acumen cytometry, 40 h. Potency, µM (titrated, usually from 46.1 µM), for the others: at the highest dose activity change, negative = inhibition, usual class: inhibitors. 1.1% of 220,000 active. AID 1688; active = well fitted curve in the direction sought with a large enough effect; inconclusive = small, poorly fitted or top-dose-only effect, or another doubt; inactive = no such curve, though single readings can be large; an effect the other way counts as inactive or inconclusive; note: potency is the fitted concentration of half-maximal effect; % is set by controls: 0 for no effect and ±100 for the full control effect; nearly all actives have a fitted effect of over 60% in size
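PC12 cells with ecdysone-inducible HTT exon1 Q103-GFP, induced by 100 nM tebufenozide, given compounds in a concentration series. GFP aggregates (1–25 um, 6 SD above background) counted in lysates by laser-scanning cytometry, 488 nm excitation.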
HTT ATP protect – Huntington cell model cytoprotection by ATP luminescence | PC12 HTT-Q103 induced, cytoprotection, ATP luminescence, 40 h | Potency, µM (doses to about 56.4 µM), inactives show cytoprotection (ATP increase), hits mostly activators | 0.14% of 230,000 active | AID 1471; active = well fitted curve in the direction sought with a large enough effect; inconclusive = small, poorly fitted or top-dose-only effect, or another doubt; inactive = no such curve, though single readings can be large; an effect the other way counts as inactive or inconclusive; note: potency is the fitted concentration of half-maximal effect; % of control where 0% means no effect; nearly all actives have a fitted effect of over 45% in size
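ATP quantification (ATPlite) reports survival of PC12 cells in which tebufenozide, 100 nM final, switches on Htt exon 1 with 103 glutamines linked to GFP; compounds are titrated.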
The depositor's hits bear a star; ? = inconclusive; nt = not tested or not shown; [ ] = another dose, or the depositor's remark. Unless noted, calls come from the whole dose curve; as a rule, active = well fitted inhibition curve with a large enough effect (not every such curve was filed as active); inconclusive = small, poorly fitted or top-dose-only effect, or another doubt; inactive = no such curve, though single readings can be large or run the other way.

SMILES	CBFb-RUNX1 inh	HPGD inh	KDM4E inh	ALDH1A1 inh	HTT aggregate	HTT ATP protect
CCOP(=O)(OCC)/C(C#N)=C/c1ccc([N+](=O)[O-])cc1	1.6%	nt	8.91µM*	-8.2%	19.0%[9.22 µM]	7.2%[10 µM]
O=S(=O)(c1ccc(F)cc1)N1CCC(N2CCN(c3ccccc3)CC2)CC1	nt	nt	nt	nt	nt	3.4%
C=CCn1c(SCc2c(C(=O)OC)sc(N)c2C(=O)OC)nnc1-c1ccc(Br)cc1	-0.6%	?	-4.7%	25.1µM*	26.8%[9.22 µM]	-14.6%
COc1ccc(N(CC(=O)NCc2ccco2)S(C)(=O)=O)cc1	2.6%	-6.7%	5.7%	2.0%	7.8%	-23.4%
O=C(Nc1ccc(Cl)c(Cl)c1)N1CCSC1c1ccco1 (centres undefined)	-3.2%	22.4µM*	3.3%	5.01µM*	?	-41.9%
O=C(CSCC(=O)N1CCCCC1)Nc1nc(-c2ccccc2)c(-c2ccccc2)s1	5.7%[2.36 µM]	?	?	?	-10.4%	nt
CCOC(=O)c1nn(-c2ccc(C)c(C)c2)c(=O)c2c(N)scc12	-0.9%	nt	2.9%	-3.2%	0.0%	-29.6%
COc1cc2[nH]c(=O)n(CCCCCC(=O)NCCc3c[nH]c4ccccc34)c(=O)c2cc1OC	-1.5%	0.2%	-4.2%	-1.5%	6.1%	2.5%
Cc1nc(C)c(C(=O)N/N=C/c2c[nH]c3ccccc23)s1	-7.4%	?	?	?	13.0%	-0.7%
COc1ccc(N2C(=O)CC(Sc3nc4ccccc4s3)C2=O)cc1 (centres undefined)	2.0%	nt	0.0%	7.94µM*	31.6µM*	-136.9%
Cc1ccc(NC(=S)NNC(=S)NCc2ccccc2)cc1	-4.0%	-27.0%	9.1%	0.631µM*	-16.1%	3.8%
Cc1ccc(S(=O)(=O)N2CCN(C(=O)N(C)C)CC2)cc1	0.8%	nt	5.3%	-9.6%	-1.4%[9.22 µM]	3.5%[10 µM]
Cc1c(OC(C(=O)O)c2ccccc2)ccc2c(-c3ccccc3)cc(=O)oc12 (centres undefined)	4.5%	nt	?	nt	0.0%[9.22 µM]	11.0%[10 µM]
O=C(CCN1C(=O)C2C3CCC(C3)C2C1=O)Nc1ccc(Br)cc1 (centres undefined)	-4.5%	-9.0%	-4.1%	?	2.1%	nt
Cc1cc2c(c(=O)n1CCN(C)C)C(c1ccncc1)C(C#N)=C(N)O2 (centres undefined)	2.0%	-4.0%	2.6%	6.1%	-3.6%	-14.3%[0.074 µM]
CCOc1ccc(NC2=C(Cl)C(=O)N(Cc3ccccc3)C2=O)cc1	-23.2%	nt	2.3%	13.0%	-0.7%	1.1%
COC(=O)c1cc(C(=O)c2ccccc2)n2c(=O)/c(=C\N(C)C)sc12	2.4%	nt	-1.2%	3.16µM*	12.9%[9.22 µM]	10.1%[10 µM]
Cc1cc(C)n(C(=O)CNC(=O)CCc2ccccc2)n1	2.1%	15.8µM*	-2.4%	5.0%	24.0%	9.9%
COc1cc(NC(=O)CCN2CCN(Cc3ccccc3)CC2)cc(OC)c1	-2.6%	-5.9%	-1.9%	11.2µM*	6.5%	12.5%
CCCOc1cccc(NC(=O)c2c(-c3ccccc3)noc2C)c1	-2.3%	?	-0.8%	?	6.31µM*	3.5%
COc1ccc(/C=C2\SC(=S)N(CCCC(=O)NNC(=O)c3ccccc3O)C2=O)cc1	13.7%	nt	-10.2%	7.4%	-14.5%	24.3%[10 µM]
Clc1ccc2nc(SCc3nnc(-c4ccccc4)o3)[nH]c2c1	-1.3%	17.8µM*	-4.6%	11.2µM*	-18.5%	-30.1%[10 µM]
CCC(C)c1ccc(O)c(NC(=O)c2cccnc2)c1 (centres undefined)	-5.0%	-9.6%	0.7%	11.2µM*	-23.3%	-5.6%
CCN1CCN(c2c(Cl)cccc2NC(=O)c2ccc3nsnc3c2)CC1	7.1%	nt	0.6%	nt	12.2%[9.22 µM]	30.6%[10 µM]
Cc1ccc(CSc2nnc(C)c(=O)[nH]2)cc1	8.1%	nt	-6.0%	10.8%	-5.4%	-74.7%
SMILES	CBFb-RUNX1 inh	HPGD inh	KDM4E inh	ALDH1A1 inh	HTT aggregate	HTT ATP protect
CN(CCNC(=O)c1cn(C)c2ccc(S(=O)(=O)N3CCCC3)cc2c1=O)CCc1ccccc1	4.3%	-6.7%	2.3%	31.6µM*	14.4%	-21.5%
Cc1ccc(CN(Cc2cc3cc4c(cc3[nH]c2=O)OCCO4)Cc2nnnn2Cc2ccco2)cc1	-4.0%	?	?	?	-11.7%	1.1%
COc1cccc2cc(C(=O)C3=C(O)C(=O)N(CCN4CCOCC4)C3c3cccs3)oc12 (centres undefined)	2.8%	-11.4%	?	25.1µM*	17.1%	1.2%
Cc1ccnc(SCc2cc(=O)c(OC(=O)c3ccc(Cl)c([N+](=O)[O-])c3)co2)n1	?	?	3.4%	7.51µM*	-0.3%	nt
CN(C)c1ccc(/C=N/Nc2ccc(-n3ccnc3)nn2)cc1	-13.6%	-8.9%	-5.7%	7.94µM*	16.9%	-28.8%
COc1ccc(S(=O)(=O)N2CCCC(C(=O)NCc3ccncc3)C2)cc1 (centres undefined)	8.7%	-10.8%	-6.4%	3.5%	?	25.1%
OCC(O)C(O)[C@H](O[C@H]1OC(CO)C(O)C(O)C1O)[C@H](O)CO (some centres undefined)	nt	-5.3%	1.7%	-4.1%	nt	nt
CN(C)S(=O)(=O)c1ccc2c(c1)nc(CCC(=O)NCc1ccc(Cl)cc1)n2C	-0.9%	nt	6.9%	-9.4%	?	0.631µM*
CCOC(=O)C1(CCCc2ccccc2)CCN(C(=O)C2=C(C)OCCO2)CC1	8.6%	nt	8.0%	3.16µM*	3.0%[9.22 µM]	17.5%[10 µM]
CSC(=Nc1ccccc1)C1=C(O)COC1=O	0.6%	-1.7%	?	25.1µM*	18.0%	-1.3%[10 µM]
O=C(CSc1nc2ccccc2c(=O)n1-c1ccccc1)NC(=O)CN1CCCC1=O	-27.9%	nt	4.9%	?	36.7%	2.4%[10 µM]
COc1c(O)c(O)cc2c1oc1c3cc(C)ccc3oc(=O)c21	?	14.1µM*	20µM*	-8.2%	nt	-40.8%
CCN(CC(=O)Nc1ccc(C)c(F)c1)CC(=O)NC(C)C	-12.3%	nt	-4.3%	3.16µM*	-8.3%	-75.4%
O=C(Nc1ccc(Cl)cc1F)c1ccccc1Br	-2.3%	15.8µM*	5.0%	4.2%	3.3%	24.3%[10 µM]
Cc1cnc(C(=O)Nc2ccc(N3CCCCC3)cc2)cn1	2.5%	nt	12.2%	2.3%	-4.8%	-90.5%
CCCCc1ccc(NC(=S)N2CCN(c3ncccn3)CC2)cc1	4.1%	nt	?	-15.7%	?	-37.3%[10 µM]
CC(=O)Nc1sc2c(c1C#N)CCCC2	-5.1%	-8.7%	-0.3%	-2.8%	8.6%	-7.6%
CC(C)C(=O)c1cn(CC(=O)NCC2CCCO2)c2ccccc12 (centres undefined)	1.8%	-12.5%	-6.2%	22.4µM*	10.8%	-6.1%[10 µM]
CCOc1cc(C(F)(F)F)cnc1/C(N)=N/O	-4.7%	nt	-1.7%	13.2%	-13.7%[9.22 µM]	11.9%[10 µM]
